BAZ2B inh: inhibitors of human BAZ2B bromodomain | Q9UIF8 | AlphaScreen BAZ2B-H3K14Ac peptide displacement | Potency, µM (highest dose often 114 µM), for the others: top-dose activity change, negative = inhibition, actives largely listed as inhibitors | 360,000 compounds, 4.4% hits; also: % is scaled to controls: 0 for no effect and ±100 for the full control effect; nearly all actives have a fitted effect of over 60% in size
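Multi-concentration screen (max 110 uM) measuring displacement of acetylated histone H3 peptide from BAZ2B by AlphaScreen, using 50 nM protein, 50 nM peptide and 10 ug/mL streptavidin donor plus Ni-chelate acceptor beads.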
JMJD2A Tudor inh: inhibitors of human JMJD2A Tudor domain; O75164; AlphaScreen JMJD2A-Tudor / H3K4me3 peptide binding; Potency, µM (top dose mostly 114 µM), for inactives: top-dose activity change, negative = inhibition, most hits filed as inhibitors; 390,000 compounds, 4.4% hits; also: % is scaled to controls: 0 for no effect and ±100 for the full control effect; nearly all actives have a fitted effect of over 50% in size
HP1b chromo inh: HP1-beta chromodomain-methylated histone interaction inhibition; P83916; AlphaScreen HP1-beta / biotin-H3K9me3 peptide binding; Potency, µM (highest dose often 114 µM), inactives show top-dose activity change, negative = inhibition, actives largely listed as inhibitors; 390,000 compounds, 0.56% hits; AID 540317; also: nearly all actives have a fitted effect of over 70% in size
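AlphaScreen: HP1-beta (50 nM) preformed 30 min with biotin-H3(1-18)K9me3 peptide (50 nM) in PBS pH 7.4, 0.01% Tween-20. Compound added for 30 min at RT, then streptavidin donor/nickel chelate acceptor beads (10 ug/mL) for 30 min.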
GLS inh: inhibitors of human glutaminase (GLS); O94925; GLS enzymatic activity, qHTS titration; Potency, µM (doses to about 45.5 µM), for the others: at the top dose activity change, negative = inhibition, hits mostly inhibitors; 410,000 compounds, 0.21% hits; AID 624170; also: % is scaled to controls: 0 for no effect and ±100 for the full control effect
Target sequence (O94925 whole entry, looked up): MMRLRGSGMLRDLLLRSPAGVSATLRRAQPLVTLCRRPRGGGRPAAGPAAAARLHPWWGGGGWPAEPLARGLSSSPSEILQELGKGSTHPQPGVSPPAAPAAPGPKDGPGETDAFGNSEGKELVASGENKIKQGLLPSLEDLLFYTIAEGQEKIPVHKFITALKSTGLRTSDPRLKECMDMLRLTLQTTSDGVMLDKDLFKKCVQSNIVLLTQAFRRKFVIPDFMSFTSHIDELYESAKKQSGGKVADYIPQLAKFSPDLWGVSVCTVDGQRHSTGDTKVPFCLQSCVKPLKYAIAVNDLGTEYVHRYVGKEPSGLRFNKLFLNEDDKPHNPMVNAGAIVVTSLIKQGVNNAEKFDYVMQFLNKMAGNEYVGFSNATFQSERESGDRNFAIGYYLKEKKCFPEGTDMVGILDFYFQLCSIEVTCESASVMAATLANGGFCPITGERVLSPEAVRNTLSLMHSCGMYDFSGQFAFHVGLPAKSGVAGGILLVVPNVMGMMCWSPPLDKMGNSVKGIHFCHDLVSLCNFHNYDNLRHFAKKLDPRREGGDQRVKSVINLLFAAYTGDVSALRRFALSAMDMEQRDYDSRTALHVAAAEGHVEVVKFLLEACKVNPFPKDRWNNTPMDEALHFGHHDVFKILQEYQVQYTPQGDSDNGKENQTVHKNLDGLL
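Enzyme dispensed in phosphate buffer (45 mM, pH 8.2, 0.02% Tween-20), compounds pinned in, then 1 mM L-glutamine solution and the glutamate oxidase–HRP–Amplex Red mix added; fluorescence read immediately and again after 30 min at room temperature.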
G9a block: G9a (human) methyltransferase inhibition. G9a H3K9 monomethylation, AlphaScreen, 2 h. Potency, µM (doses to about 102 µM), for inactives: at the top dose activity, negative = inhibition, usual class: inhibitors. 350,000 compounds, 8.8% hits. AID 504332; also: % is scaled to controls: 0 for no effect and ±100 for the full control effect; nearly all actives have a fitted effect of over 75% in size
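Quantitative HTS format: methyltransferase activity on a biotin-tagged H3K9 peptide is measured by AlphaScreen, using a rabbit anti-monomethyl-H3K9 antibody with streptavidin donor and anti-IgG acceptor beads. Final levels are 20 nM enzyme, 500 nM peptide, 20 uM SAM; 2 h RT.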
The depositor's hits bear a star; ? = inconclusive; nt = not tested or not shown; ! = not active in a repeat; [ ] = dose if it differs, or a comment. A selection: hits, their analogues and other compounds. The true share with any hit is near 10%. Calls follow the shape of the dose curve; as a rule, active = well fitted curve in the direction sought with a large enough effect; inconclusive = small, poorly fitted or top-dose-only effect, or another doubt; inactive = no such curve, though single readings can be large; an effect the other way counts as inactive or inconclusive. Potency is read from the fitted curve at half-maximal effect.

SMILES	BAZ2B inh	JMJD2A Tudor inh	HP1b chromo inh	GLS inh	G9a block
Cc1ccc(CNC(=O)CS(=O)Cc2nc(-c3cccs3)oc2C)cc1 (centres undefined)	-5%	-26%	20%	1%	50µM*
COc1ccc(N2CCN(Cc3nc(N)nc(N4CCCc5ccccc54)n3)CC2)cc1	11µM*	50µM*	?	55%	45µM*
O=C(CSc1nnc(SCc2cccc3ccccc23)s1)Nc1ccc(C(=O)O)cc1	?	13µM*	?	?	?
O=C1CC(c2ccc(F)cc2)Cc2nc(N3CCN(c4ccccc4)CC3)ncc21 (centres undefined)	13%	-3%	15%	16%	?
CC1=C(C(=O)O)N2C(=O)C(NC(=O)c3ccc(F)cc3)C2SC1 (centres undefined)	-33%	?	22%	-3%	0.89µM*
CCOC(=O)C1CCCN(C2=C(NS(=O)(=O)c3ccc(Br)cc3)C(=O)c3ccccc3C2=O)C1 (centres undefined)	8.9µM*	10µM*	10µM*	14%	nt
CCN1C(=O)/C(=C2\SC(=S)N(CC3CCCO3)C2=O)c2ccccc21 (centres undefined)	10µM*	nt	nt	nt	4µM*
Cc1ccc(C(=O)CCC(=O)NCc2ccccc2)cc1	1%	11%	38%	4%	8%
C=CCOc1ccc(C2c3c(oc4ccccc4c3=O)C(=O)N2CCCN2CCOCC2)cc1 (centres undefined)	-30%	-9%	-1%	-1%	50µM*
COc1ccccc1C(=O)NC(=S)N1CCc2ccccc21	-36%	?	1%	21%	45µM*
COc1ccc(N2CCN(C(=S)NCCc3ccccc3)CC2)cc1	nt	-15%[11.4 µM]	-23%	-5%	nt
COc1ccccc1OCc1nnc(SCC(=O)N2CCCC2)o1	1%	-10%	24%	-2%	15%
CCC(c1nnnn1Cc1ccc2c(c1)OCO2)N1CCN(c2ccc(F)cc2)CC1 (centres undefined)	?	?	-10%	0%	-13%[59 µM]
CC(=O)Nc1ccc(S(=O)(=O)N2CCC(N3CCCCCC3)CC2)cc1	-30%	20µM*	?	-2%	40µM*
COc1ccc(CCC(=O)OCC(=O)Nc2ccc3[nH]c(=O)[nH]c3c2)cc1	-5%	-9%	28%	-9%	-35%
Nc1ccccc1SCc1cn2ccccc2n1	-9%	-23%	17%	5%	50µM*
Cc1ccc(-n2nc3c(=O)n(C(C)C(=O)NCCC4=CCCCC4)nc(C)c3c2C)cc1 (centres undefined)	-25%	45µM*	46%	-2%	13%[59 µM]
CCCN1CCC(=NNc2ccc(S(N)(=O)=O)cc2[N+](=O)[O-])CC1	-23%	-25%	0%	-6%	14µM*
O=C(CN1C(=O)NC2(CCCC2)C1=O)Nc1ccc(Cl)c(C(F)(F)F)c1	11%	-7%	25%	-10%	17%
COC(=O)C/C(C)=N/Nc1ccc(S(=O)(=O)N2CCCC2)cc1[N+](=O)[O-]	?	-32%	-1%	6%	45µM*
Cc1ccc(-c2csc(NC(=O)c3ccno3)n2)cc1	?	79µM*	24%	7%	50µM*
COc1cc(/C=N/Nc2nn3cnnc3c3ccccc23)ccc1O	?	-26%	25%	46%	79µM*
Cc1cc(/C=N/n2cnnc2)c(C)n1-c1ccc(Cl)cc1Cl	?	?	-13%	6%	-39%[12.7 µM]
CCN(CC)c1ccc(/C=N/NC(=S)NCc2ccco2)cc1	?	?	-27%	24%	?
COc1ccccc1Nc1c2ccccc2nc2ccccc12	-19%	?	?	-30%	9%
SMILES	BAZ2B inh	JMJD2A Tudor inh	HP1b chromo inh	GLS inh	G9a block
COc1ccc2[nH]c(=O)c(-c3nnn(-c4ccc(Cl)nc4)n3)cc2c1	nt	50µM*	4%	-4%	nt
O=C(c1ccc2c(c1)OCCO2)N(c1ccccn1)C1CCCCC1	-5%	-2%	16%	4%	-11%
Cc1c(Cl)cccc1NC(=O)Nn1cnnc1	4%	-20%	7%	1%	nt
COc1ccc(CNC(=O)COC(=O)c2cc(-c3ccco3)nc3ccccc23)cc1	50µM*	nt	nt	nt	10µM*
COc1ccc(NC(=O)CC2(Cc3ccccc3)CCOC(C)(C)C2)cc1 (centres undefined)	3%	-12%	28%	21%	1%[59 µM]
NC1=CC(=O)C(=O)c2ccccc21	nt	-17%	-1%	3%	nt
Cc1ccccc1S(=O)(=O)N(C)C[C@H]1OCc2cnnn2CCCC(=O)N([C@H](C)CO)C[C@H]1C	nt	nt	nt	-12%	nt
Clc1ccc2c(N/N=C/c3ccccc3Br)ccnc2c1	-5%	?	4%	-1%	27%[59 µM]
CCOc1ccc(N2CC(C(=O)NCCc3ccc(S(N)(=O)=O)cc3)CC2=O)cc1 (centres undefined)	4%	-5%	3%	-6%	25µM*
S=c1[nH]nc(-c2n[nH]c3c2CCC3)n1/N=C/C=C/c1ccccc1	-11%	50µM*	5%	?	nt
CC(C)(C)C1CCC(=NNC(=O)C(=O)NC2CCCCC2)CC1 (centres undefined)	-34%	79µM*	15%	-4%	?
COc1ccc(C(=O)COC(=O)c2ccccn2)c(OC)c1	nt	-20%	10%[57 µM]	-16%	nt
COc1cc2ccccc2cc1C(=O)Nc1cccc(-c2nc3cc(C)ccc3o2)c1C	2%	-11%	33%	6%	-27%[59 µM]
O=C1CC(N2CCN(c3ccccc3Cl)CC2)C(=O)N1c1ccc(F)cc1 (centres undefined)	-3%	-12%	16%	4%	50µM*
O=C(O)CC12CSc3[nH]c(=O)sc3C1c1ccccc1OC2=O (centres undefined)	-6%	nt	nt	nt	50µM*
Cc1cccc(Cn2c(O)c(N=NC(=S)Nc3ccccc3F)c3ccccc32)c1	8.9µM*	10µM*	-12%	3%	8.9µM*
COc1cccc2c(=O)c3c(oc12)CCCC3	nt	nt	nt	0%	nt
COc1cc(C(=O)N2CCN(CCCc3ccccc3)CC2)cc(OC)c1OC	nt	20µM*	-12%	0%	nt
